AGP1-GFP MLPCN = modulators of AGP1-GFP expression in yeast TOR pathway, primary screen, cell-based, multiplex flow cytometry, S. cerevisiae, MLPCN library; 3 h; GFP as percent of DMSO wells; GFP response vs DMSO, % at 10 µM; AID 2066, 2009; hit rate 0.02% among 320,000;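 active means GFP response relative to DMSO above a set limit, near screen average plus 3 SD, cut at about 150% in these data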;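 further: median GFP channel fluorescence of the gated AGP1 strain per well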
RPL19A-GFP yeast = RPL19A-GFP expression modulators in yeast, primary screen, cell-based, S. cerevisiae, multiplex flow cytometry, MLPCN | S. cerevisiae RPL19A-GFP strain, 3 h; stronger effect = lower value | percent response vs DMSO, % at 10 µM | hit rate 0.3% among 330,000;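 active means percent response vs DMSO below 50%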;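 further: median channel GFP fluorescence of the barcoded RPL19A-GFP strain; lower means less RPL19A-GFP as with rapamycin TOR inhibition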
LAP4-GFP MLPCN = modulators of LAP4-GFP expression in yeast, primary screen, S. cerevisiae, multiplex flow cytometry, MLPCN library; GFP response vs DMSO, % at 10 µM; 3 h; median GFP as percent of DMSO wells; hit rate 0.34% among 320,000; AID 2023, 2009;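 active means GFP response vs DMSO above a set limit, about the screen mean plus 3 SD, cut at about 150% in these data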
CIT2-GFP yeast = modulators of CIT2-GFP expression in yeast, primary screen, S. cerevisiae, GFP fusion, multiplex flow cytometry, MLPCN library. S. cerevisiae CIT2-GFP strain, 3 h; 100 means same as DMSO wells. GFP response vs DMSO, % at 10 µM. hit rate 0.065% among 320,000;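 active means GFP response relative to DMSO above a set limit, near the screen mean plus 3 SD, cut at about 150% in these data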;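 further: ratio of well median GFP fluorescence to mean of DMSO wells on the plate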
MEP2-GFP yeast = modulators of MEP2-GFP levels in yeast, primary screen, S. cerevisiae, multiplex flow cytometry, MLPCN library; S. cerevisiae MEP2-GFP strain, 3 h; 100% = DMSO control level; GFP response vs DMSO, % at 10 µM; hit rate 0.51% among 330,000; AID 2016, 2009;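 active means GFP response versus DMSO above a set limit, roughly screen mean plus 3 SD, cut at about 180% in these data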;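 further: median GFP fluorescence of the barcode-gated MEP2-GFP cells per well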
LAP4-GFP pick2 = LAP4-GFP expression modulators in yeast, confirmation, cell-based, second cherry pick, flow cytometry. shares compounds with LAP4-GFP MLPCN. S. cerevisiae LAP4-GFP strain, 3 h. GFP response vs DMSO, % at 10 µM. hit rate 20% among 590. AID 2621, 2010;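 active means GFP signal as percent of the solvent control above about 150%, meaning raised reporter expression, limit read from the data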
MEP2 cherry2 = modulators of MEP2-GFP levels in yeast, confirmation, S. cerevisiae, flow cytometry GFP, second cherry picks | shares compounds with LAP4-GFP MLPCN | S. cerevisiae MEP2-GFP strain, 3 h | GFP response vs DMSO, % at 10 µM | hit rate 10% among 590;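 active means GFP signal above 150% of the solvent control wells, that is a rise of more than half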;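 further: median channel GFP fluorescence of all gated yeast cells per well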
RPL19A-GFP pick2 = RPL19A-GFP modulators in TOR pathway yeast, confirmation, cell-based, S. cerevisiae, flow cytometry, second cherry pick | shares compounds with LAP4-GFP MLPCN | S. cerevisiae RPL19A-GFP strain, 3 h; stronger effect = lower value; 100% means same as DMSO wells | GFP response vs DMSO, % at 10 µM | hit rate 3% among 590 | AID 2623, 2010;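 active means under 65% GFP response relative to DMSO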;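 further: median GFP channel fluorescence per well over the all cells gate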
CIT2 GFP CP2 = modulators of CIT2-GFP expression in yeast, confirmation, flow cytometry, second cherry pick, single plex | S. cerevisiae CIT2-GFP strain, 3 h; DMSO control wells read 100% | hit rate 8% among 590 | shares compounds with LAP4-GFP MLPCN | GFP response vs DMSO, % at 10 µM;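 active means GFP response vs DMSO above about 150%, limit read from the data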;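 further: median green fluorescence per well over all gated yeast cells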
AGP1-GFP pick2 = AGP1-GFP expression modulators, hit retest, confirmation, cell-based, flow cytometry, S. cerevisiae, cherry pick set 2; shares compounds with LAP4-GFP MLPCN; S. cerevisiae AGP1-GFP strain, 3 h; percent response vs DMSO, % at 10 µM; 590 tested, under 10 active;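 active means over 150 percent of DMSO response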;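 further: median GFP channel fluorescence over all cells without mother daughter split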
s288c autofluor = compound autofluorescence in yeast s288c, dose response, artefact control for yeast TOR pathway GFP screen, s288c strain | S. cerevisiae s288c, 520 nm autofluorescence, flow cytometry, 3 h; stronger effect = higher value; zero means same as solvent-only cells | 610 tested, under 10 active | AID 2757, 2010 | fluorescence change (kMESF span) at 33 µM | shares compounds with LAP4-GFP MLPCN;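 active means fluorescence span over the dose series, or activity score, above about 33, limit read from the data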
s288c autofl DR = autofluorescence of compounds in yeast s288c, dose response, artefact control for yeast TOR pathway GFP screen, primary hits, KU SAR, s288c parental | shares compounds with LAP4-GFP MLPCN | S. cerevisiae s288c parental, compound autofluorescence, flow cytometry, 3 h | fluorescence change (span) at 33 µM | 110 tested, under 10 active | AID 488829, 2010;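 active means fluorescence change span, or the activity score built from it, above 25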
TORC1 bypass gr = wild-type yeast growth inhibition sparing TORC1 bypass cells, mechanism study for yeast TOR pathway GFP screen, BY4741 wild type, TORC1 bypass strain; 120 tested, under 10 active; shares compounds with LAP4-GFP MLPCN; growth rating (0-3) at 30 µM; AID 504456, 2011; S. cerevisiae BY4741 spot growth rating, 48-72 h; stronger effect = lower value;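 active means growth rating at most 1 for wild type yeast while the TORC1 bypass strain still grows fully, rated 3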
Of the large screens only hits and unclear results are named; the others gave an inactive call (follow-up assays come after a bar, where shown). The list is not random: actives were taken first. Their share in the collection is about 0.93%.

C#CCOCCOCCOCCNc1nc(N2CCN(C(=O)CCCCCCCCCCNC(=O)[C@@H](CCSC)n3cc(CCO)nn3)CC2)nc(N2CCN(C(=O)CCCCCCCCCCNC(=O)[C@H](CO)n3cc(CCCCCN)nn3)CC2)n1	none
COc1ccc(C2=CC3=C(Br)C(=O)C(C)(O)C(=O)C3=CO2)cc1 (stereo unspecified)	RPL19A-GFP yeast 41.5 | LAP4-GFP pick2 inactive | MEP2 cherry2 150.2 | RPL19A-GFP pick2 33.8 | CIT2 GFP CP2 159.9 | AGP1-GFP pick2 inactive | s288c autofluor inactive
Cc1ccc(N(C(=O)CCC(=O)Nc2ccccn2)C(C(=O)NC(C)C)c2ccc(F)cc2)cc1 (stereo unspecified)	none
CCCc1ncc(C(=O)c2ccc(OC)cc2)n1C	none
COc1ccccc1NS(=O)(=O)c1cccc(C(=O)NNC(=O)c2ccc(NC(C)=O)cc2)c1	none
COCc1nc(-c2cc(OC)c(OC)c(OC)c2)no1	RPL19A-GFP yeast 24.8, MEP2-GFP yeast 792.9 | LAP4-GFP pick2 inactive | MEP2 cherry2 inactive | RPL19A-GFP pick2 inactive | CIT2 GFP CP2 inactive | AGP1-GFP pick2 inactive
CCOc1cccc(C(=O)Nc2cccc(-c3nnc(-c4ccc(C)cc4)o3)c2)c1	none
COCc1cc(C)n(CC(=O)Nc2ccc(Cl)cc2Cl)c(=O)c1C#N	none
Cc1nc(Nc2nc3c(c(=O)[nH]2)CCC3)nc2ccccc12	none | LAP4-GFP pick2 inactive | MEP2 cherry2 inactive | RPL19A-GFP pick2 inactive | CIT2 GFP CP2 inactive | AGP1-GFP pick2 inactive
O=C(O)CC(c1ccc(Cl)cc1)N1C(=O)CCC1=O (stereo unspecified)	none
Cc1cc(NC(=O)c2ccc(F)cc2)no1	none
